Only some compounds are listed: those with a hit (about 2.7% of all), similar ones and a draw of the others.
ANO1 block: inhibitors of mouse TMEM16A calcium-activated chloride channel | Q8BHY3 | HEK293 TMEM16A/YFP iodide influx fluorescence, ionomycin | 1.2% of 310,000 active | normalized B-score (activity score, 25-100; higher = stronger inhibition) at 10 µM | AID 588511;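 active = ratio plate-corrected score three or more library SD toward inhibition, starting fluorescence score within five deviations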;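 also: score derived from kinetic fluorescence span divided by baseline fluorescence per well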
PP1 counter: counter-screen for PP5 inhibitors: inhibitors of human PP1-alpha. P62136. purified PP1alpha, OMFP fluorescence. inhibition, % at 6.7 µM. 0.9% of 320,000 active;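 active = inhibition above the mean inhibition of all tested compounds plus 3 SD, computed separately for each screening campaign, cut at about 15% in these data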
Target sequence (P62136 whole entry, looked up): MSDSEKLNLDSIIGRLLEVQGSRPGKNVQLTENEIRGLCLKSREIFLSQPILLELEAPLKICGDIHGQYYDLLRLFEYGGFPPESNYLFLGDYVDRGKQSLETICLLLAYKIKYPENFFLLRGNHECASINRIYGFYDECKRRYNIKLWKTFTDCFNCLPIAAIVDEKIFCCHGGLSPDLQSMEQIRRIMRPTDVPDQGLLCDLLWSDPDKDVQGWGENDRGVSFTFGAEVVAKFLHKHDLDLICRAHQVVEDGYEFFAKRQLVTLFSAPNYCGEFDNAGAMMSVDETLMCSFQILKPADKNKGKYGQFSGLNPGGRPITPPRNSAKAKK
PREPL inh: inhibits the human prolyl oligopeptidase-like enzyme; recombinant PREPL, fluorescence polarization activity-based probe; 0.68% of 320,000 active; inhibition, % at 5.96 µM; Q4J6C6; in the data active = inhibition above about 43%;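 also: 0% = enzyme with DMSO and 100% = wells lacking enzyme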
ANO1 activ: activates or potentiates the mouse TMEM16A chloride channel; Q8BHY3; HEK293 TMEM16A/YFP-H148Q/I152L, iodide quench fluorescence; active compounds read low; B-score at 10 µM; 0.3% of 340,000 active; AID 623877;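 active = fluorescence-ratio B-score plate-corrected deviation score at least 3 library SD below zero, with starting fluorescence score within 5 deviations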;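 also: channel opened by trigger with iodide after compound preincubation; score built on the fluorescence ratio of max minus min over baseline; more negative score means more quench and so TMEM16A activation or potentiation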
DNA FID counter: counter-screen for HCV NS3 helicase inhibitors: DNA intercalator displacement; DNA fluorescent intercalator displacement, fluorescence; inhibition, % at 7.9 µM; 0.17% of 290,000 active; AID 1845; in the data active = inhibition above about 37%;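 also: 0% = vehicle and 100% = reference compound; higher means more ethidium bromide displaced from hairpin DNA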
PP5 inh: blocks human protein phosphatase 5 activity | P53041 | purified PP5c, OMFP substrate fluorescence | inhibition, % at 6.7 µM | 0.18% of 320,000 active | AID 1987;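 active = inhibition above the campaign's mean inhibition across all tested compounds plus 3 SD, cut at about 9.5% in these data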;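 also: 0% = DMSO only and 100% = 100 µM cantharidin control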
TMEM16A reconf: reconfirmed blocker of mouse TMEM16A calcium-activated chloride channel. shares compounds with ANO1 block. HEK293 TMEM16A/YFP-H148Q, iodide quench fluorescence; ionomycin added to raise cell calcium. inhibition, % at 10 µM. 39% of 2,300 active;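 active = mean duplicate percent inhibition, scaled so buffer wells are 0 and the reference blocker 100, over three buffer SD above buffer mean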
TMEM16A Ca cntr: counter-screen for TMEM16A inhibitors: effect on calcium mobilization; 2% of 2,300 active; TMEM16A/YFP HEK293, Fluo4 calcium mobilization; shares compounds with ANO1 block; calcium response (% of ionomycin), % at 10 µM; AID 652231;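 active = duplicate-averaged calcium signal over 20% of the ionomycin maximum, relative to buffer baseline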;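 also: each well's signal is peak minus trough fluorescence divided by its pre-addition baseline; 0% = buffer wells and 100% = ionomycin wells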
Parental YFP cnt: acts in parental YFP-HEK293 cells lacking TMEM16A, counter-screen; shares compounds with ANO1 block; iodide YFP quench, ionomycin; YFP ratio F(max-min)/F0 at 10 µM; 2,300 tested, under 10 active; AID 652233;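 active = yellow fluorescent protein signal ratio exceeding the buffer control mean by over 5 SD of those controls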;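 also: ratio is mean of duplicate wells from kinetic YFP trace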
ClC-1 rat inh: blocks the rat ClC-1 voltage-dependent chloride channel. shares compounds with ANO1 block. CHO ClC-1-YFP, iodide influx fluorescence quench; iodide control reads 0, buffer control 100. ratio percent, % at 10 µM. 2,300 tested, under 10 active. AID 652236;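 active = duplicate-mean ratio percent above the mean of iodide-only control wells, which defines zero, plus 5 of their SD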;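 also: higher percent means stronger block of ClC-1 iodide influx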
Active calls of the source: *.

Screening COC(=O)c1c(NC(=O)c2ccc(OC(C)C)cc2)sc2c1CC(C)(C)NC2(C)C returned ANO1 block 100*, PP1 counter 1, PREPL inh -2, ANO1 activ inactive, DNA FID counter 19, PP5 inh 3, TMEM16A reconf inactive, TMEM16A Ca cntr inactive, Parental YFP cnt -0.9 and ClC-1 rat inh -7.
For CSCC(CO)NS(=O)(=O)c1ccc(C)cc1 (stereo not drawn) the results were ANO1 block inactive, PP1 counter -5, PREPL inh 11, ANO1 activ inactive, DNA FID counter -2 and PP5 inh 1.
N#Cc1ccc(C(=O)Nc2nnc(-c3cccs3)o2)cc1 was read as ANO1 block inactive, PP1 counter 4, PREPL inh 2, ANO1 activ inactive, DNA FID counter -6 and PP5 inh 0.
Screening C[C@H](NC(=O)C1CCN(S(=O)(=O)c2ccccc2)CC1)C(=O)NCc1ccccn1 returned ANO1 block inactive, PP1 counter -2, PREPL inh 2, ANO1 activ inactive, DNA FID counter -8 and PP5 inh 3.
For CCOc1ccccc1NC(=O)CCn1ccnc1 the results were ANO1 block inactive, PP1 counter -3, PREPL inh 4, ANO1 activ inactive, DNA FID counter -4 and PP5 inh -2.
O=C(CN1C(=O)c2ccc([N+](=O)[O-])cc2C1=O)NCCC1=CCCCC1 was read as ANO1 block inactive, PP1 counter -8, PREPL inh 0, ANO1 activ inactive and PP5 inh -2.
Screening COc1ccc(-c2ccc(-c3nc4c(c(=O)[nH]c(=O)n4Cc4ccccc4)n3C)o2)c([N+](=O)[O-])c1 returned ANO1 block inactive, PP1 counter -2, PREPL inh 8, ANO1 activ inactive, DNA FID counter -4 and PP5 inh 0.
`COCc1c(C#N)c(NCCc2ccccc2)nc(C)c1[N+](=O)[O-]` gave ANO1 block inactive, PP1 counter -3, PREPL inh 28, ANO1 activ inactive, DNA FID counter 0 and PP5 inh 3.
`COc1cc(/C=C(\NC(=O)c2ccccc2)C(=O)Nc2nccs2)ccc1OC(C)=O` gave ANO1 block inactive, PP1 counter -3, PREPL inh 12, ANO1 activ inactive, DNA FID counter -16 and PP5 inh -1.
Screening COc1ccc(S(=O)(=O)N2CCCCCC2)cc1N(C)S(=O)(=O)c1ccc(C)cc1 returned ANO1 block 100*, PP1 counter 0, PREPL inh 15, ANO1 activ inactive, DNA FID counter -9, PP5 inh 3, TMEM16A reconf inactive, TMEM16A Ca cntr inactive, Parental YFP cnt -1.2 and ClC-1 rat inh -6.
`CC1CCN(CCCNC(=O)CN2C(=O)CSc3ccc(S(=O)(=O)N4CCOCC4)cc32)CC1` gave ANO1 block inactive, PP1 counter 1, PREPL inh 1, ANO1 activ inactive, DNA FID counter -3 and PP5 inh 1.
For CCC1CCCCN1C(=O)CCNC(=O)Cn1cnc2ccccc2c1=O (stereo not drawn) the results were ANO1 block inactive, PP1 counter 0, PREPL inh -2, ANO1 activ inactive, DNA FID counter -13 and PP5 inh 0.
Screening OCCNc1nc(Nc2ccc(Br)cc2)nc2ccccc12 returned ANO1 block 25*, PP1 counter 7, PREPL inh 18, DNA FID counter 25, PP5 inh 3, TMEM16A reconf 22%*, TMEM16A Ca cntr inactive, Parental YFP cnt -1.4 and ClC-1 rat inh -8.
Screening Cc1onc(-c2c(F)cccc2Cl)c1C(=O)Nc1nc2c(s1)CCCC2 returned ANO1 block 100*, PP1 counter 1, PREPL inh -1, ANO1 activ inactive, DNA FID counter -18, PP5 inh 0, TMEM16A reconf inactive, TMEM16A Ca cntr inactive, Parental YFP cnt -1 and ClC-1 rat inh -9.
For CCOC(=O)c1ccc(NC(=O)CCc2ccc(CC)o2)cc1 the results were ANO1 block 100*, PP1 counter -1, PREPL inh 7, ANO1 activ inactive, DNA FID counter -16, PP5 inh 2, TMEM16A reconf inactive, TMEM16A Ca cntr inactive, Parental YFP cnt -1.1 and ClC-1 rat inh -8.
COCCn1c(CN2CCN(c3ccc(OC)cc3)CC2)nc2c1c(=O)n(C)c(=O)n2C was read as ANO1 block 25*, PP1 counter -3, PREPL inh 12, ANO1 activ inactive, DNA FID counter -14, PP5 inh 1, TMEM16A reconf inactive, TMEM16A Ca cntr inactive, Parental YFP cnt -1.2 and ClC-1 rat inh -3.
`COc1cc(C(=O)C(=O)c2ccc(OC)c(OC)c2)ccc1O` gave ANO1 activ inactive.
`CC(C)c1cc(C(=O)N2CCCC(CCC(=O)NCc3ccccc3F)C2)n(C)n1` (stereo not drawn) gave ANO1 block 100*, PP1 counter 0, PREPL inh 9, ANO1 activ inactive, DNA FID counter -25, PP5 inh 0, TMEM16A reconf inactive, TMEM16A Ca cntr inactive, Parental YFP cnt -1.1 and ClC-1 rat inh -16.
Screening CC1(C)O[C@@H]2[C@H](O1)[C@@H](CO)O[C@H]2n1cnc2c(N)ncnc21 returned PP1 counter -3, PREPL inh -2, ANO1 activ inactive and PP5 inh 1.
COC(=O)c1ccc(CSc2ccc3nnc(-c4ccccn4)n3n2)o1 was read as ANO1 block inactive, PP1 counter 0, PREPL inh 3, ANO1 activ inactive, DNA FID counter -16 and PP5 inh 3.
Screening CC12CCC(C)(O1)C1C(=O)N(c3nccs3)C(=O)C12 (stereo not drawn) returned ANO1 activ inactive.
`CC(C)c1ccc(OCc2ccc(C(=O)N3CCCC3)o2)cc1` gave ANO1 block 25*, PP1 counter 6, PREPL inh 6, ANO1 activ inactive, DNA FID counter -31, PP5 inh 4, TMEM16A reconf 53%*, TMEM16A Ca cntr inactive, Parental YFP cnt -1.1 and ClC-1 rat inh -15.
